# Compound activity: PubChem, Sanford-Burnham Center for Chemical Genomics
# MPTP block = permeability transition pore inhibition; isolated mouse mitochondria, Ca2+ swelling absorbance, 30 min; inhibition, % at 10 µM; actives 1.4% (n = 360,000); AID 602449;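 active = inhibition of 50% or more, scaled per plate between neutral and stimulator controls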;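 note: 0% = DMSO wells given calcium and 100% = 1 mM EGTA wells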
# Mdm2 MdmX PPI = human Mdm2/MdmX binding inhibition | O15151+Q00987 | SaOS-2 split-luciferase Mdm2/MdmX complementation, luminescence | inhibition, % at 8 µM | actives 3% (n = 330,000) | AID 485346;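 active = inhibition of at least 50% at 8 µM in the primary screen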
# tim10-1 inh = inhibits growth of tim10-1 mutant yeast. actives 2.2% (n = 330,000). AID 463190. inhibition, % at 20 µM. S. cerevisiae tim10-1 ts strain growth, BacTiter-Glo, 24 h;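 active = inhibition of at least 40%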;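 note: mutant grown at 25 °C; 0% = DMSO wells with yeast and 100% = wells holding no yeast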
# tim23-1 inh = growth inhibitors of tim23-1 mutant yeast; S. cerevisiae tim23-1 growth, BacTiter-Glo luminescence, 24 h; inhibition, % at 20 µM; actives 1.3% (n = 330,000);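 active = growth inhibition of the mutant yeast at or above 50%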;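 note: temperature-sensitive mutant grown at 25 °C; plate controls were DMSO-treated mutant yeast for no effect and medium wells lacking yeast for full effect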
# TIM10 inh = growth inhibitors of TIM10 yeast strain. S. cerevisiae TIM10 strain growth, BacTiter-Glo luminescence, 24 h. inhibition, % at 10 µM. actives 1.4% (n = 330,000). AID 463195;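 active = inhibition of 40% or more at the single tested concentration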;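 note: wild-type TIM10 isogenic control strain grown at permissive 25 °C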
# Mdm2 MdmX conf = confirmation of human Mdm2/MdmX interaction inhibitors; AID 489028; shares compounds with Mdm2 MdmX PPI; Mdm2-MdmX binding, luminescent assay; actives 55% (n = 10,000); inhibition, % at 8 µM; in the data active = inhibition above about 40%
# Full FLuc ctr = inhibits full-length luciferase, flagging false Mdm2/MdmX hits. SaOS-2 full-length luciferase counterscreen, luminescence. actives 77% (n = 6,200). shares compounds with Mdm2 MdmX PPI. AID 504607. inhibition, % at 8 µM;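 active = mean inhibition at 8 µM reaching about 37%, which flags the compound as non-specific, limit read from the data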;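 note: p53-null SaOS-2 cells with luciferase driven by a doxycycline-inducible promoter; compound on cells about two nights before reading with doxycycline added after day one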
# * marks the source's active call; other numbers are inactive results; · = not tested or not shown. Most compounds without a hit are left out; they make up all but 6.3% or so of the library.
SMILES,MPTP block,Mdm2 MdmX PPI,tim10-1 inh,tim23-1 inh,TIM10 inh,Mdm2 MdmX conf,Full FLuc ctr
COc1ccc(-c2cc(C(=O)Nc3cc(Br)ccc3O)no2)cc1,0,83*,0,1,0,32,101*
O=C(Nc1ncc(Cc2ccc(SC(F)F)cc2)s1)c1ccc(OC(F)F)cc1,28,62*,2,-12,-3,64*,96*
Cc1c(C(=S)Nc2ccccc2)cnn1-c1ccccc1,1,-33,33,23,21,·,·
COc1ccc([C@@]23Oc4cc(OC)cc(OC)c4[C@]2(O)[C@H](O)[C@H](C(=O)N(C)C)[C@H]3c2ccccc2)cc1,2,·,·,·,·,·,·
COc1cc(NC(=O)c2csc(N)n2)cc(C(=O)Nc2cccc(C(F)(F)F)c2)c1,-1,59*,30,23,13,57*,60*
COc1cc(C(Nc2ccccn2)c2ccc3ccc(C)nc3c2O)cc(OC)c1O (configuration not stated),3,79*,38,20,11,81*,51*
COc1cccc(CN(C)C(=O)CC[C@H]2O[C@@H](n3ccc(=O)[nH]c3=O)[C@H](O)[C@@H]2O)c1,0,·,·,·,·,·,·
C[C@@H]1CN([C@H](C)CO)C(=O)CCCn2nncc2CO[C@H]1CN(C)Cc1ccc(O)cc1,-2,·,·,·,·,·,·
O=c1c(Cl)c(O)c2cccc3c4ccccc4n1c23,3,6,16,20,9,·,·
COc1cc(NC(=O)c2cccs2)c(C(=O)OCC(=O)NCc2ccccc2)cc1OC,3,58*,14,-22,6,16,·
Cc1cc(F)cc(-c2cc(C(=O)NCC3CCCCC3)[nH]n2)c1,26,·,·,·,·,·,·
COC(=O)C1(C(=O)OC)c2ccccc2N(S(=O)(=O)c2ccc(C)cc2)C1CC(C)=O (configuration not stated),4,·,·,·,·,·,·
CCCCN(CCCC)CCNC(=O)c1cn(CC)c2ccc(S(=O)(=O)N3CCCC3)cc2c1=O,-1,17,-3,0,1,·,·
COc1cc(CC(=O)OCC(=O)c2ccc3c(c2)OCCO3)cc(OC)c1OC,-1,66*,20,7,11,54*,101*
CCn1c2c(c(=N)c3c1CCC3)CCCC2,2,38,-13,-8,2,·,·
COc1cccc(/C=N/NC(=O)c2ccc(-c3ccccc3)cc2)c1O,6,76*,-12,-2,6,77*,23
Cn1nnnc1Sc1ncnc2scc(-c3ccccc3)c12,-2,78*,20,-7,12,-2,·
CC1=C(C(=O)OCc2ccc3c(c2)OCO3)C(c2ccccc2)NC(=O)N1 (configuration not stated),4,87*,22,18,22,91*,52*
COCCn1c(SCC(=O)Nc2cccc(F)c2)nc2c([nH]c3ccccc32)c1=O,0,88*,-11,-8,-23,66*,47*
COc1cc(-c2noc(C)c2/C=C/c2ccc(OC(C)=O)cc2)cc(OC)c1OC,2,84*,20,16,13,90*,94*
COc1cccc2c1C(=N)c1c(O)c3c(c(O)c1C2=O)CC(O)(C(C)=O)CC3OC1CC(N)C(O)C(C)O1 (configuration not stated),9,·,·,·,·,·,·
Cc1ccc(C2CC2c2n[nH]c(=S)n2-c2cccc(C)c2)cc1 (configuration not stated),2,-36,26,30,29,·,·
CC(NCC(O)COCCC12CC3CC(CC(C3)C1)C2)c1ccccc1 (configuration not stated),2,100*,-2,-5,27,99*,37*
Cc1cccc(CN2CCC(C(=O)Nc3cccc(-c4cccc(F)c4)c3)CC2)n1,2,38,38,3,24,·,·
O=C(Cn1nnc2ccccc21)Nc1ccccc1[N+](=O)[O-],0,-6,5,30,-2,·,·
SMILES,MPTP block,Mdm2 MdmX PPI,tim10-1 inh,tim23-1 inh,TIM10 inh,Mdm2 MdmX conf,Full FLuc ctr
Cn1c(SCC(=O)Nc2ccccc2)nc2c([nH]c3ccccc32)c1=O,-2,67*,-26,-10,-3,10,·
COc1cccc(Nc2nc3ccccc3n3cnnc23)c1,1,18,17,15,-3,·,·
COc1cc(/C=C/C(=O)O)ccc1O,-1,10,-12,4,-1,·,·
O=c1cc(N2CCN(c3ccccc3)CC2)[nH]c(=O)n1C1CCCCC1,-2,67*,-6,5,-6,66*,56*
CC(C)(C)OC(=O)C[C@@H]1C/C=C\C[C@@H](CC(=O)N(CCO)Cc2ccccc2)C(=O)N[C@H](C(C)(C)C)COC1=O,1,-5,7,12,-2,·,·
COC(=O)c1cc(=O)n(Cc2cccs2)c(=Nc2ccc(F)cc2)s1,3,50*,29,21,9,12,·
Cc1ccc(-c2cc(C(F)F)n3ncc(C(=O)Nc4c(C)nn(Cc5ccccc5Cl)c4C)c3n2)cc1,2,78*,30,15,30,28,·
O=C(CNC(=O)c1cccc(S(=O)(=O)N2CCc3ccccc32)c1)Nc1ccccc1Br,0,·,·,·,·,·,·
Cc1cc(C)cc(CC(=O)N2CCC2(C)C(=O)NS(=O)(=O)Cc2ccccc2)c1 (configuration not stated),1,·,·,·,·,·,·
O=C1NC(=O)/C(=C/c2ccc(O)cc2)S1,0,-14,1,10,6,·,·
COc1cc(NC(=O)c2cc3c(C)nc4ccccc4c3o2)cc(OC)c1OC,-2,59*,21,30,7,29,·
CC(=O)Nc1ccc(Sc2ncnc3scc(-c4ccccc4)c23)cc1,0,22,28,29,35,·,·
Fc1ccc2c(Cl)c(-c3nnc(-c4cccs4)o3)sc2c1,2,84*,-11,4,5,-138,·
CC(C(=O)NC1CC1)c1ncc(C(F)(F)F)cc1Cl (configuration not stated),-2,1,-6,1,2,·,·
CCc1nc2c(OCC(N)=O)cccn2c1N(C)C(=O)C(C)C,-1,·,·,·,·,·,·
CC(C)=CCC/C(C)=C/CNC(=O)C[C@H]1C[C@H](C(=O)N2CCOCC2)[C@@]2(CCC3CCCC3)c3[nH]c4cc(CCC(=O)N(C)C)ccc4c3CCN2C1=O,-1,77*,23,42,0,21,·
C=CCn1c(=NC(=O)c2cc(-c3cccs3)nc3ccccc23)sc2cc(S(N)(=O)=O)ccc21,-1,28,25,22,21,·,·
O=C(Nc1nc(-c2ccncc2)cs1)c1ccc(F)cc1,-1,66*,-28,-14,-15,22,·
O=C(CN1C(=O)c2ccccc2S1(=O)=O)c1ccccc1F,1,21,27,16,7,·,·
CCCCn1nc(C(=O)Nc2ccc3c(c2)OCCO3)c2ccccc2c1=O,-2,58*,12,43,13,38,·
COc1ccc(-c2csc3nc(-c4cccnc4)nc(Cl)c23)cc1OC,22,81*,3,26,4,31,·
O=c1c2ccccc2nc(COc2ccccc2)n1/N=C/c1cn[nH]c1-c1ccccc1,-10,44,14,10,26,·,·
